Results reported in the supplement of paper PMC10338343.
± gives the standard deviation.

Tested on: MILI (PIWIL2) piRISC loaded with L1MC piRNA (26 nt)
Assay: pre-steady-state target cleavage rate (min^-1); guide: L1MC piRNA 5'p-UAACUAAAUACUAUGCAAGCUGUAGG; MIWI and MILI are mouse PIWI proteins and EfPiwi is from a freshwater sponge; tags in brackets are library labels; higher = faster piRNA-guided slicing of the target
Conditions: auxiliary factor: 500 nM mouse GTSF1
Procedure: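 Cleave-'n-Seq: a library of target RNAs (target site embedded in constant flanks, ACAGCATTCCGCGTTAGTGATATCCG... 5' flank; DNA-blocked outside the site) at 0.1 nM was incubated with 1 nM active mouse MILI or MIWI piRISC (synthetic 5'-monophosphorylated piRNA guide) with or without 500 nM mouse GTSF1 at 33 °C for 1 min to 16 h. Uncleaved targets were sequenced and normalised to non-target controls, and the pooled three trials were fitted to a burst-and-steady-state model to give the pre-steady-state cleavage rate (min^-1; k3 is constrained to at most 1e-4). Sequence is the target site only; target names encode pairing extent (gX:gY) and contiguous / 1-mismatch / 2-mismatch / bulge geometry. Fits with R² ≤ 0 are excluded.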

Going from UCCUGGAUGUCGUUGCAUAGUAUUUAGUAA to UCCUGGAUGAGCUUGCAUUGUAUUAAGUUA, the “pre-steady-state target cleavage rate” value falls from 0.191 ± 0.03 to 0.0879 ± 0.017.

Compared with UCCUGGUACAGCUUGCAUAGAAUUAAGUUA, UCCUGCUACAGCUUGAAUAGUAUUUAGUUA is higher in “pre-steady-state target cleavage rate” value: 0.0989 ± 0.03 for the first, 0.22 ± 0.013 for the second.

Going from UCCUGGAUCAGCUGGCAUAGUAUUUAGUUA to UCCUGCUACAGCUACGAUAGUAUUUAGAAA, the “pre-steady-state target cleavage rate” value falls from 0.253 ± 0.023 to 0.0517 ± 0.019.

UCCUCCUACAGCUUGCAUAGUAUUUAGGUUA and UCCUGGUACACGAUGCAUAGUAUUUAGUUA are within error of each other in “pre-steady-state target cleavage rate” value: 0.251 ± 0.045 for the first, 0.252 ± 0.058 for the second.

Going from UCCUGCUACAGCUUGCUUAGUAUUUAGAAA to UCCUGGAUGAGCAAGCAUAGUAUUUAGUAA, the “pre-steady-state target cleavage rate” value rises from 0.0602 ± 0.019 to 0.123 ± 0.018.

Compared with UCCUCCUACAGCUUGCAUAGUAUUUUCAUA, UCCUGGAACAGCCUUGCAUAGUAUUUAGUUA is higher in “pre-steady-state target cleavage rate” value: 0.091 ± 0.02 for the first, 0.225 ± 0.019 for the second.

UCCUGCUACAGCUUGCAUUGUAUAUAGUUA and UCCUGCUACAGCUAGCUUAGUAUUUAGUUA are within error of each other in “pre-steady-state target cleavage rate” value: 0.194 ± 0.028 for the first, 0.227 ± 0.018 for the second.

First: UCCUGGAUGAGCUUGCAUAGUUUUUUGUUA
Second: UCCUGGAUGUGGUUGCAUAGUAUUUUGUUA
The “pre-steady-state target cleavage rate” value of the first is lower: 0.0139 ± 0.0061 for the first, 0.0586 ± 0.023 for the second.

Going from UCCUGGUACAGCUUGCCUAGUAUUUAGUUA to UCCUGGAUGUCGAUGCAUAGUAUUGUAGUUA, the “pre-steady-state target cleavage rate” value falls from 0.213 ± 0.019 to 0.0505 ± 0.016.

UCCUGCUACAGCUUGCAAUCUAUUUAGUUA and UCCUGGAACAGCUUGCAUAGAUUUUAGUUA are within error of each other in “pre-steady-state target cleavage rate” value: 0.0303 ± 0.0068 for the first, 0.0289 ± 0.0057 for the second.

UCCUGGAUGUCGAUGCAUAGUAUCUAGUUA and UCCUGGAUGUCCGUUGCAUAGUAUUUAGUUA are within error of each other in “pre-steady-state target cleavage rate” value: 0.0915 ± 0.017 for the first, 0.0604 ± 0.018 for the second.

Same assay, conditions: auxiliary factor: none (no GTSF1)

UCCUGGAUGUCGUUGCAUAGUAUUUAGUAA and UCCUGGAUGAGCUUGCAUUGUAUUAAGUUA are within error of each other in “pre-steady-state target cleavage rate” value: 0.00351 ± 0.0029 for the first, 0.00381 ± 0.0027 for the second.

UCCUGCUACAGCUUGAAUAGUAUUUAGUUA and UCCUGGAUCAGCUGGCAUAGUAUUUAGUUA are within error of each other in “pre-steady-state target cleavage rate” value: 0.00812 ± 0.002 for the first, 0.00736 ± 0.0024 for the second.

UCCUCCUACAGCUUGCAUAGUAUUUAGGUUA and UCCUGGUACACGAUGCAUAGUAUUUAGUUA are within error of each other in “pre-steady-state target cleavage rate” value: 0.00312 ± 0.0031 for the first, 0.00395 ± 0.0035 for the second.

First: UCCUGGAUGAGCAAGCAUAGUAUUUAGUAA
Second: UCCUGGAUGUCGUUCCAUAGUAUUUAGAUA
The “pre-steady-state target cleavage rate” value of the first is higher: 0.00443 ± 0.0027 for the first, less than 0.0001 for the second.

Compared with UCCUGGAACAGCCUUGCAUAGUAUUUAGUUA, UCCUGCUACAGCUUGCAUUGUAUAUAGUUA is lower in “pre-steady-state target cleavage rate” value: 0.00974 ± 0.003 for the first, 0.00483 ± 0.0018 for the second.

UCCUGCUACAGCUAGCUUAGUAUUUAGUUA and UCCUGGAUGAGCUUGCAUAGUUUUUUGUUA are within error of each other in “pre-steady-state target cleavage rate” value: 0.00468 ± 0.0023 for the first, 0.00346 ± 0.003 for the second.

UCCUGGAUGUGGUUGCAUAGUAUUUUGUUA and UCCUGGUACAGCUUGCCUAGUAUUUAGUUA are within error of each other in “pre-steady-state target cleavage rate” value: 0.0039 ± 0.0037 for the first, 0.00843 ± 0.0026 for the second.

UCCUGCUACAGCUUGCAAUCUAUUUAGUUA and UCCUGGAACAGCUUGCAUAGAUUUUAGUUA are within error of each other in “pre-steady-state target cleavage rate” value: 0.00243 ± 0.0019 for the first, 0.003 ± 0.0026 for the second.

UCCUGGAUGUCGAUGCAUAGUAUCUAGUUA and UCCUGGAUGUCCGUUGCAUAGUAUUUAGUUA are within error of each other in “pre-steady-state target cleavage rate” value: 0.00396 ± 0.0023 for the first, 0.008 ± 0.0033 for the second.
